Assay outcomes (PubChem BioAssay)
In the library only some 2.4% were active in any assay of this set; here they are far more common.
S1P4 agonist – activates the human S1P4 receptor. O95977. S1P4-expressing cell line, agonist reporter assay. activation, % at 4.98 µM. 220,000 compounds, 0.35% hits. AID 1509; in the data active = activation above about 11%;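 note: 0% = DMSO vehicle and 100% = reference agonist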
S1P3 antag – S1P3 (human) receptor antagonism; Q99500; CHO S1P3 NFAT-BLA reporter, FRET fluorescence, antagonist mode; inhibition, % at 4.98 µM; 170,000 compounds, 0.27% hits; AID 485;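 active = inhibition above the plate cutoff, the mean inhibition of test wells on that plate plus 3 SD, cut at about 28% in these data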;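 note: cells challenged with S1P at its EC80 of 0.8 µM; blue over green emission ratio from cleaved BLA substrate after 4 h stimulation; 0% = S1P-stimulated wells and 100% = unstimulated DMSO-only wells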
INS promoter inh – TRM-6 insulin promoter activity inhibition | 130,000 compounds, 0.9% hits | inhibition, % at 2 µM | TRM-6 cells (human fetal islet line), insulin promoter-eGFP reporter, imaging; reporter expression induced with tamoxifen | AID 1273;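 active = inhibition above the mean plus 3 SD, with well images judged a real hit on visual review, cut at about 60% in these data, passing the limit was not always enough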
EP2 antag – blocks the human prostaglandin E2 receptor EP2. P43116. C6 glioma cells expressing human EP2, cAMP TR-FRET; cells stimulated with saturating PGE2. inhibition, % at 25 µM. 260,000 compounds, 0.52% hits. AID 1422;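 active = percent inhibition above 40 after rounding to a whole number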;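 note: rat C6 glioma host cells with rolipram phosphodiesterase inhibitor present; the protocol text gives 20 µM as final concentration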
Target sequence (P43116 whole entry, looked up): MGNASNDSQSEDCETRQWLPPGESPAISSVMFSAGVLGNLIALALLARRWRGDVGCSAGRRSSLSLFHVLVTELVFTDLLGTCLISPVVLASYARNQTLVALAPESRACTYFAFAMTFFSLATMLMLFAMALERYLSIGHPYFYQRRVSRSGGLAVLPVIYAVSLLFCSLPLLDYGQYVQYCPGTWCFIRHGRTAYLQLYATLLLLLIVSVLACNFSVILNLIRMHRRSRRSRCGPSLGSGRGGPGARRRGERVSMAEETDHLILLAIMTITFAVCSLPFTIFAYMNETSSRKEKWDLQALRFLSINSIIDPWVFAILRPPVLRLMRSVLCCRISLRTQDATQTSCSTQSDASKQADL
S1P4 antagonist – antagonists of human S1P4 receptor; S1P4-expressing cells, antagonist mode, reporter read-out; O95977; inhibition, % at 4.98 µM; 220,000 compounds, 0.26% hits; in the data active = inhibition above about 29%;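 note: 0% = wells stimulated with agonist and 100% = vehicle wells without agonist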
EP2 mod – modulators of human EP2 prostaglandin E2 receptor; EP2-expressing cells, cAMP HTRF FRET, PGE2 co-stimulation; induction, % at 25 µM; AID 940; 260,000 compounds, 0.83% hits;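 active = compounds whose cAMP rise, as percent of the full-agonist control response, exceeds 60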;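 note: rat C6 glioma line stably carrying human EP2 under a CMV promoter; the protocol text gives 20 µM as final concentration; 100% = response of wells given 1 µM PGE2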
Numbers without * were called inactive; . = no result given; ! = not active in a repeat.

SMILES | S1P4 agonist | S1P3 antag | INS promoter inh | EP2 antag | S1P4 antagonist | EP2 mod
O=C(Nc1cccc(-c2cn3ccccc3n2)c1)c1cnccn1 | 0 | . | 5 | 17 | -3 | -8
COc1ccc(-n2c(C)c(C(=O)O)c3cc(OC)c4ccccc4c32)cc1 | 0 | -1 | . | 7 | -3 | 70*
COc1ccc(-n2c(SCC(=O)O)nc3sc4c(c3c2=O)CCC4)cc1 | 1 | 12 | . | 13 | -1 | 29
Cn1c(SCC(=O)Nc2ccc3c(c2)OCO3)nnc1-c1cccnc1 | . | . | . | 12 | . | -4
CC(=O)Nc1ccc(C(=O)c2ccccc2)cc1 | -1 | -46 | -19 | 5 | -16 | 0
CCn1c(CNc2n[nH]c3nc(C)cc(C)c23)nc2ccccc21 | . | . | . | 5 | . | -42
COc1ccc(CN(Cc2cc3ccc(C)cc3[nH]c2=O)C(=O)Nc2ccccc2OC)cc1 | . | . | . | 14 | . | -1
Cn1c(=O)c2c(nc(N3CCCC3)n2CCSc2nc3ccccc3[nH]2)n(C)c1=O | . | . | . | 6 | . | 3
COc1ccc(CCNc2nc(N3CCOCC3)nc(N3CCOCC3)n2)cc1OC | 0 | -10 | 50 | 13 | 5 | 16
Cc1ccc(C(O)CN2CCC3(CC2)CC(O)c2cc(C)c(C)cc2O3)cc1 (stereo unspecified) | . | . | . | 9 | . | -45
CCc1ccc2c(c1)c(N=NC1=NC(=O)CS1)c(O)n2C | 2 | . | 79* | . | -5 | 16
COc1ccc(-c2cc3nc(-c4ccccc4)cc(N4CCC5(CC4)OCCO5)n3n2)cc1 | 1 | 54* | . | 24 | -39 | 30
O=C(C(Cc1ccccc1)N1C(=O)c2ccccc2C1=O)N1CCc2ccccc21 (stereo unspecified) | 2 | . | 50 | 6 | -6 | 64*
CCOc1cc(-c2nn3cnnc3s2)cc(OCC)c1OCC | 2 | 6 | . | 7 | -14 | 61*
CC(C)=Cc1oc2ccc([N+](=O)[O-])cc2c1N1CCOCC1 | 1 | -12 | 58 | 5 | -4 | 64*
CCc1ccc(/C=C2/C(=O)N(CC)C(=S)N2C)s1 | 0 | -19 | 69* | 7 | 0 | 33
Cc1cc(C)cc(NC(=O)Nc2ccc3c(c2)N(C)C(=O)CS3)c1 | -1 | . | . | 43* | -23 | -70
N#C/C(=C\c1ccc(N2CCOCC2)o1)c1nc2ccccc2[nH]1 | 0 | . | -142 | 42* | -14 | -34
Cc1ccc(C(=O)n2c3ccccc3c3ccccc32)cc1 | 0 | . | -88 | 14 | -17 | 64*
CCc1ccc(S(=O)(=O)Nc2ccc(O)c3c(=O)cc(-c4ccccc4Cl)oc23)cc1 | . | . | . | 20 | . | 44
CCC(C)Oc1nc(C)cc(C)c1S(=O)(=O)c1ccccc1C (stereo unspecified) | 0 | . | 21 | 12 | -9 | 64*
Cc1cccc(-c2nnc3sc(-c4ccccc4)nn23)c1 | 1 | 23 | . | 6 | 2 | 55
Cc1ccc(OCCCC(=O)Nc2nc(C)c(C)s2)cc1 | . | . | . | 6 | . | -15
Cc1cc(C)c2nc(SCC(=O)NC3CCCC3)cc(C)c2c1 | . | . | . | 12 | . | 60
O=C(NCc1ccccc1)c1ccc(-c2ccccc2C(F)(F)F)o1 | 2 | -21 | 29 | 8 | 20 | 13
SMILES | S1P4 agonist | S1P3 antag | INS promoter inh | EP2 antag | S1P4 antagonist | EP2 mod
Cc1cccc(C)c1NC(=O)CCCSc1nc(-c2ccco2)cc(C(F)(F)F)n1 | . | . | . | 15 | . | -36
Cc1nc(SCc2ccc(OC(C)C)cc2)n[nH]1 | . | . | . | 15 | . | -31
Cn1c2ccc(F)cc2c2ncn(CC3CCCO3)c(=O)c21 (stereo unspecified) | 1 | 6 | . | 5 | -2 | -30
Cc1ccc(-c2cn3cccc(C)c3n2)cc1 | 3 | -1 | 73* | 6 | -14 | -21
N#Cc1nc(-c2ccc(OCc3ccccc3Cl)cc2)oc1NCCCn1ccnc1 | 0 | -2 | . | . | -3 | -38
NC(=O)c1c(NC(=O)c2cc3ccccc3o2)sc2c1CCC2 | 0 | 22 | . | 42* | 7 | -11
C[C@@]12C[C@H](O)[C@@H]3[C@H](CCC4=CC(=O)CC[C@]43C)[C@H]1CC[C@H]2c1csc(-c2ccccc2)n1 | . | . | . | 40* | . | 36
CCN(CC)S(=O)(=O)c1ccc(NS(=O)(=O)c2ccc3c(c2)OCCO3)cc1 | . | . | . | 14 | . | -32
CN(C)c1nc(SCc2ccc(Cl)cc2)nc2c1CCCC2 | 2 | . | -3 | 3 | -7 | 62*
Cc1ccc(C)c(S(=O)(=O)NCc2ccc(C(=O)N3CCCCCC3)cc2)c1 | 0 | -11 | 77* | 4 | -2 | 23
c1ccc(-c2ccccc2-c2nc(-c3ccncc3)no2)cc1 | 0 | 43 | 79* | 13 | -22 | 53
Cc1cc2sc3ccccc3c(=O)c2c(C)c1O | 1 | -4 | . | 6 | -7 | -90
CC(Oc1ccc(Cl)cc1Cl)C(=O)NCCCN1CCOCC1 (stereo unspecified) | 3 | 99* | . | 10 | -20 | -3
CCn1c(CCCc2nc3c([nH]2)c(=O)n(C)c(=O)n3C)nc2c1c(=O)n(C)c(=O)n2C | . | . | . | 45* | . | -4
Cc1ccccc1OCC(O)CN1CCN(C)CC1 (stereo unspecified) | 2 | -8 | . | 6 | -14 | 16
COc1cc(-c2nn3c(C4CCCCC4)nnc3s2)cc(OC)c1OC | 2 | . | . | 3 | -4 | -1
CC1(C)OC(=O)C(=CNn2cnc3ccccc3c2=O)C(=O)O1 | -1 | -17 | 82* | 17 | 14 | 18
Cn1c(=O)oc2cc(S(=O)(=O)N3CCN(c4ccc(F)cc4)CC3)ccc21 | 0 | . | 70* | 14 | -5 | -19
CCOC(=O)/C=C(\C)Sc1cc(=O)oc2ccccc12 | 0 | -15 | 9 | 11 | 16 | 40
CCSc1nc2c(c(=O)n1Cc1ccccc1)SC(C)C2 (stereo unspecified) | 2 | -6 | -429 | 9 | -12 | 62*
O=c1[nH]c2ccc(Cl)cc2c(-c2ccccc2)c1CN1CCOCC1 | -1 | 4 | -9 | 6 | -17 | 20
COc1cc(OC)c(NC(=O)c2c(-c3ccccc3)noc2C)cc1Cl | -1 | 12 | 79* | 9 | -3 | 10
Cn1c(=O)n(Cc2ccccc2Cl)c2ccccc21 | 2 | -6 | . | 10 | -6 | 61*
CCn1ncc(Br)c1C(=O)Nc1sc2c(c1C(N)=O)CCC2 | 0 | 18 | 45 | 11 | 10 | -16
CC(=O)NNC(=O)CSc1ncnc2sc3c(c12)CCC3 | . | . | . | 10 | . | -5
CCN1C/C(=C\c2cccc([N+](=O)[O-])c2)C(=O)/C(=C/c2cccc([N+](=O)[O-])c2)C1 | 0 | -1 | 100* | 12 | 0 | -70
CCn1c2ccccc2n2c(=O)n(CC(=O)NC34CC5CC(CC(C5)C3)C4)nc12 | . | . | . | 5 | . | -31
Nc1nc(N)c(-c2cccc(C(F)(F)F)c2)c(Cc2cccc(C(F)(F)F)c2)n1 | . | . | . | 62* | . | -44
O=C(N/N=C/c1cccc(O)c1)c1cc(-c2ccc3c(c2)OCO3)n[nH]1 | 1 | -19 | 50 | 64* | -9 | -77
CC(C)(C)c1cccc(P(=O)(c2ccccc2)c2ccccc2)c1O | 2 | -7 | . | 12 | 12 | 66*
